One sequence from article PMC7862700, “An all-to-all approach to the identification of sequence-specific readers for epigenetic DNA modifications on cytosine” can be followed below.

Common to all, as to test: DAPPL (digital affinity profiling via proximity ligation, sequencing); 10 mM Tris-HCl pH 7.5, 50 mM NaCl, 1 mM DTT, 4% glycerol, room temperature, 30 min; GST-TFs on glutathione beads, 16-mer random dsDNA library, 0.1% formaldehyde crosslink after washing; high values mean tight binding
Test [1] has as its target T1, FEV (Homo sapiens, UniProt Q99581 1-238).
T1 sequence: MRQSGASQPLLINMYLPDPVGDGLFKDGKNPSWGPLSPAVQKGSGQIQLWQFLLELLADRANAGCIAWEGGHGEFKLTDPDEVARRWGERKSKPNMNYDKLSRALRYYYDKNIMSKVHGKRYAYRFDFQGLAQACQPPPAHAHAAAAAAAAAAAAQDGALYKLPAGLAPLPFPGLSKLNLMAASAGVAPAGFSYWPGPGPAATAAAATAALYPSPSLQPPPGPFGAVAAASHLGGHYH
As to conditions: protein: recombinant; tags: N-terminal GST; dsDNA, one strand shown. A digest of the protocol: (§1)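 Pools of DNA-barcoded human transcription factors, expressed in yeast as GST fusions on glutathione beads and combined with a tag-only sample, were incubated with 200 nmole of a 16-mer random double-stranded DNA library. Incubation took 30 min at room temperature in Tris/NaCl/DTT/glycerol buffer and was followed by washing, 0.1% formaldehyde crosslinking, proximity ligation (BsaI/T4 ligase, 1 h, 37 °C), PCR amplification and sequencing on an Illumina NextSeq500. Binding signal is the ratio of a hexamer's read frequency for a factor to its frequency for the tag-only sample.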

The target in test [2] is ETV5 (Homo sapiens, UniProt P41161 1-510). As to conditions: protein: recombinant; tags: N-terminal GST; dsDNA, one strand shown. The essentials: as §1
Sequence of ETV5 (P41161 whole entry): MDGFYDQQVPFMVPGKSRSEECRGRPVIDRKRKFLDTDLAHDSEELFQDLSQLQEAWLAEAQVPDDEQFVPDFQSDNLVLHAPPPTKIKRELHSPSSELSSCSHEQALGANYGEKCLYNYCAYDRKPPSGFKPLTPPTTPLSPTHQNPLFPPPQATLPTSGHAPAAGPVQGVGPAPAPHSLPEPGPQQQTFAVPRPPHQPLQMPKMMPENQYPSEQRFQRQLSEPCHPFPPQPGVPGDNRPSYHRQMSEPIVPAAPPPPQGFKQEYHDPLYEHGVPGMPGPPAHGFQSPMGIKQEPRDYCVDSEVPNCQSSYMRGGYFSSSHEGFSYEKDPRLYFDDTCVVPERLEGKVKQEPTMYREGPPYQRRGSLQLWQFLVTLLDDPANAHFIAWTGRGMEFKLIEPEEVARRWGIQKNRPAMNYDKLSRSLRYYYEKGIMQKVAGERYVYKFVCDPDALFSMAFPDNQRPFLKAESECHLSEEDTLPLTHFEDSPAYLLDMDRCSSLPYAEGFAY
The target of test [3] is HSF1 (Homo sapiens, UniProt Q00613 1-529). As to conditions: protein: recombinant; tags: N-terminal GST; chain copies: 3; dsDNA, one strand shown. A digest of the protocol:
as §1

The target of test [4] is T2, SPIC (Homo sapiens, UniProt Q8N5J4 1-248).
T2 sequence: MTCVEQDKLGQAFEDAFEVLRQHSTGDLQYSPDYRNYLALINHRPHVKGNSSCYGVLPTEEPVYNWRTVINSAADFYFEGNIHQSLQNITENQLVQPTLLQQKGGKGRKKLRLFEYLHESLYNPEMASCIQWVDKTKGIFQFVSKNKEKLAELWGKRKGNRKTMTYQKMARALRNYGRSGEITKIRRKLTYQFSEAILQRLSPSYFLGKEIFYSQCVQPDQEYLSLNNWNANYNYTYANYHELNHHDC
As to conditions: protein: recombinant; tags: N-terminal GST; dsDNA, one strand shown. A digest of the protocol:
as §1

In test [5] the target is ELF4 (Homo sapiens, UniProt Q99607 1-663). As to conditions: protein: recombinant; tags: N-terminal GST; dsDNA, one strand shown. The essentials:
as §1

For test [6], the target named is T3, ELK4 (Homo sapiens, UniProt P28324-2 1-405).
T3 sequence: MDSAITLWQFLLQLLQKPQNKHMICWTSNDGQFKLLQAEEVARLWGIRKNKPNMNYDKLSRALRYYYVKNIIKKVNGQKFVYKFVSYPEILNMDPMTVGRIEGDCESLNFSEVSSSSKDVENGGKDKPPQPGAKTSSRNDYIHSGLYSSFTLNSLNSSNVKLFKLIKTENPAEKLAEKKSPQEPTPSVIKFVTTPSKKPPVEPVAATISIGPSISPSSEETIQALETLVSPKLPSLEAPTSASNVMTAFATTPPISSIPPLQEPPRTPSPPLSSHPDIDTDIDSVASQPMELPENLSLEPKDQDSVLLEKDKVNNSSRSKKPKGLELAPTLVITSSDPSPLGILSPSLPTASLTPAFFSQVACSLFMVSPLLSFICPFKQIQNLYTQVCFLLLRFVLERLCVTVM
As to conditions: protein: recombinant; tags: N-terminal GST; dsDNA, one strand shown. A digest of the protocol: as §1

In test [7] the target is T4, ETV2 (Homo sapiens, UniProt O00321 1-342).
T4 sequence: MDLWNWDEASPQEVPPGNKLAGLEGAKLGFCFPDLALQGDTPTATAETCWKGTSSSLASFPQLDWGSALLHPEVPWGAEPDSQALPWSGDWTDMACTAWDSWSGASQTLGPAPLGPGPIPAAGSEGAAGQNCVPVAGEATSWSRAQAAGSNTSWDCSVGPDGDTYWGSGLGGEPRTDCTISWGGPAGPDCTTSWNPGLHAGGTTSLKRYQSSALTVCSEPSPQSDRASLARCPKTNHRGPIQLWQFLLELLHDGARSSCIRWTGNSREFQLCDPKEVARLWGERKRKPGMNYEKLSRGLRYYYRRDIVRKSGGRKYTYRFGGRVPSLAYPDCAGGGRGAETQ
As to conditions: protein: recombinant; tags: N-terminal GST; dsDNA, one strand shown. A digest of the protocol:
as §1

Test [8] deals with T5, ELF3 (Homo sapiens, UniProt P78545 1-371).
T5 sequence: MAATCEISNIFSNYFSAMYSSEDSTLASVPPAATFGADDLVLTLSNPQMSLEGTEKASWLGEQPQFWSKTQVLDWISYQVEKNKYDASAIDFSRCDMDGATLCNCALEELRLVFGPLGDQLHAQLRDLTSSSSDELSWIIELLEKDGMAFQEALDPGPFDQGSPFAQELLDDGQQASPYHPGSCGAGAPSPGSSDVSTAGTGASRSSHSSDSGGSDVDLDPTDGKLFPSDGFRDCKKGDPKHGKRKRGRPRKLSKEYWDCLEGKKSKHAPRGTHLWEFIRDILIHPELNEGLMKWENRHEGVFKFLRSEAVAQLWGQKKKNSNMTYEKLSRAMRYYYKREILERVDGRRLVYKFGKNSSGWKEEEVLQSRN
As to conditions: protein: recombinant; tags: N-terminal GST; dsDNA, one strand shown. The essentials: as §1

Test [9] concerns the target CRX (Homo sapiens, UniProt O43186 1-299). As to conditions: protein: recombinant; tags: N-terminal GST; dsDNA, one strand shown. The essentials:
as §1

The target of test [10] is ETV1 (Homo sapiens, UniProt P50549 1-477). As to conditions: protein: recombinant; tags: N-terminal GST; dsDNA, one strand shown. The essentials: as §1
Sequence of ETV1 (P50549 whole entry): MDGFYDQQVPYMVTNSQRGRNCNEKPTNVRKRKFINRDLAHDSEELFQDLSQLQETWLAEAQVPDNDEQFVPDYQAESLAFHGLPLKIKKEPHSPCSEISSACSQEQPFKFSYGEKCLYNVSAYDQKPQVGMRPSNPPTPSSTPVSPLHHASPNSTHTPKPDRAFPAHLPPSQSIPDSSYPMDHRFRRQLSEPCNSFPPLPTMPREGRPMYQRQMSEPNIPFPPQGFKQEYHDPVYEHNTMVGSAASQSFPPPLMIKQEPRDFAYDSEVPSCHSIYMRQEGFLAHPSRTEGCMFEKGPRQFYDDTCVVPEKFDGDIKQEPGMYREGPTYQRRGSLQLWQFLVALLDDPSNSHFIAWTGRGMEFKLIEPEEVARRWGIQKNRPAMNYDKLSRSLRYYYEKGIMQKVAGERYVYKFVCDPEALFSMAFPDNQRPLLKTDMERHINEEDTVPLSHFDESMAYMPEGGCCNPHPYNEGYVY
Test [11] has as its target T6, ERF (Homo sapiens, UniProt P50548 1-548).
T6 sequence: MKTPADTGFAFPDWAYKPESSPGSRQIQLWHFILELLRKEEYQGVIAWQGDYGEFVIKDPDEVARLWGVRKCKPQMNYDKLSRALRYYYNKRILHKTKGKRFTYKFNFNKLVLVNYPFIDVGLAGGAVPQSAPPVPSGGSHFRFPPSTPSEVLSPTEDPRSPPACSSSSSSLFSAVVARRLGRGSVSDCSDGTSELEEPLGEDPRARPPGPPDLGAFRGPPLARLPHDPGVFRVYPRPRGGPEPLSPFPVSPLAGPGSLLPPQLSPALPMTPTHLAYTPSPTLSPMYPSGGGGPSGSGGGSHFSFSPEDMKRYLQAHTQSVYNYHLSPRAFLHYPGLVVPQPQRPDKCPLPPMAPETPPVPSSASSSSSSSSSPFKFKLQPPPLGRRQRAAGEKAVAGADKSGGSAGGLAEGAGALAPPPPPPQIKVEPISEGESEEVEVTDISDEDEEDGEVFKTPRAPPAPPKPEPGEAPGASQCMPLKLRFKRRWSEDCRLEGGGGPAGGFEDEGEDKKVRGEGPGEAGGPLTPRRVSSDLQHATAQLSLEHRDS
As to conditions: protein: recombinant; tags: N-terminal GST; dsDNA, one strand shown. A digest of the protocol: as §1

For test [12], the target named is T7, ETV3L (Homo sapiens, UniProt Q6ZN32 1-361).
T7 sequence: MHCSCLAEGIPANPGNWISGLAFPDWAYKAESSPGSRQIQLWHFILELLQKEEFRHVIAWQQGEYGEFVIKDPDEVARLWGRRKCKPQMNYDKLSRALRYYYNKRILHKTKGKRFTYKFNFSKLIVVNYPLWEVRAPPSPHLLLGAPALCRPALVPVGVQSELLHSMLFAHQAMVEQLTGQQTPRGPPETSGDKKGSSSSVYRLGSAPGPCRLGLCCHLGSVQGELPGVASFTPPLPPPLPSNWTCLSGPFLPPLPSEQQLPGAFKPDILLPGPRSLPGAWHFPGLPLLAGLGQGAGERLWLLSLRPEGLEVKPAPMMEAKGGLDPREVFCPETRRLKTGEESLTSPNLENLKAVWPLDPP
As to conditions: protein: recombinant; tags: N-terminal GST; dsDNA, one strand shown. A digest of the protocol:
as §1

The target in test [13] is T8, ETS2 (Homo sapiens, UniProt P15036 1-469).
T8 sequence: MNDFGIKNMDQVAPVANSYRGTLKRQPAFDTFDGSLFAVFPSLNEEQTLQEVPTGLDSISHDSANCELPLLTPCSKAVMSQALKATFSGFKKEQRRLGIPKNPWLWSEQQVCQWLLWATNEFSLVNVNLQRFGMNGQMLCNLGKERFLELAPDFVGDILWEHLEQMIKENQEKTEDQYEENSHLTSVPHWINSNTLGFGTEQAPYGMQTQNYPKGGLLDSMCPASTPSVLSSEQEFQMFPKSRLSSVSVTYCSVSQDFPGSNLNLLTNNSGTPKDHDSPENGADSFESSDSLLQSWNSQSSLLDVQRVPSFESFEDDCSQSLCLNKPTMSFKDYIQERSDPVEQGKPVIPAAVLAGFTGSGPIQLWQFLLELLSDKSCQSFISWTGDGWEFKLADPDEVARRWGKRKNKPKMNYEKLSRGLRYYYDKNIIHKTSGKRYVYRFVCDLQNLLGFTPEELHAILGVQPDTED
As to conditions: protein: recombinant; tags: N-terminal GST; dsDNA, one strand shown. A digest of the protocol: as §1

Test [14] addresses T9, SPDEF (Homo sapiens, UniProt O95238 1-335).
T9 sequence: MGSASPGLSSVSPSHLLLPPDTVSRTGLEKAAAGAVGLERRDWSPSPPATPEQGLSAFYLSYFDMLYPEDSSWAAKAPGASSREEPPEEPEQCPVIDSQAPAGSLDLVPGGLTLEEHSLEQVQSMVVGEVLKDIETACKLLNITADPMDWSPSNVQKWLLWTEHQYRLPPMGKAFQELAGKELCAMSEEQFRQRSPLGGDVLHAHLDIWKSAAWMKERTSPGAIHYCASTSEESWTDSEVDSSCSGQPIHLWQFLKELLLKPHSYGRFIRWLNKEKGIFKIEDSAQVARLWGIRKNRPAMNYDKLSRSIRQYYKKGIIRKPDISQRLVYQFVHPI
As to conditions: protein: recombinant; tags: N-terminal GST; dsDNA, one strand shown. A digest of the protocol: as §1

The target in test [15] is T10, ETV7 (Homo sapiens, UniProt Q9Y603 1-341).
T10 sequence: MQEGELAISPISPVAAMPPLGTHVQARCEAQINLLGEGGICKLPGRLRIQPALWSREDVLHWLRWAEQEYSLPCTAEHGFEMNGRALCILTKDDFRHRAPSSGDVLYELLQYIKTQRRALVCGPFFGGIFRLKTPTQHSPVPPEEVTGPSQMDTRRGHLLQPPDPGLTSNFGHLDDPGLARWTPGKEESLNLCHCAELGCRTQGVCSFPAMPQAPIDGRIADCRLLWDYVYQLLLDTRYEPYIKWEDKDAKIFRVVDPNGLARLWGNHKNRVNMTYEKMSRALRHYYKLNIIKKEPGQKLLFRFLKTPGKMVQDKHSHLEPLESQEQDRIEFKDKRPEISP
As to conditions: protein: recombinant; tags: N-terminal GST; dsDNA, one strand shown. A digest of the protocol:
as §1

The target in test [16] is T11, ELF5 (Homo sapiens, UniProt Q9UKW6-2 1-255).
T11 sequence: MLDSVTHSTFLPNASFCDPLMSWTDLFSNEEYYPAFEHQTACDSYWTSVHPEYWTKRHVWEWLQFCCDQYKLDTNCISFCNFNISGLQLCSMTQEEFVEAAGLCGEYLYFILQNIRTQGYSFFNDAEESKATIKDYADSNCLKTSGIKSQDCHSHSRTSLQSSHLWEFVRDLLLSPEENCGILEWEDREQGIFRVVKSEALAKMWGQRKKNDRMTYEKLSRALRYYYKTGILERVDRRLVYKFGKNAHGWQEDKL
As to conditions: protein: recombinant; tags: N-terminal GST; dsDNA, one strand shown. A digest of the protocol:
as §1

Test [17] concerns the target T12, ETV3 (Homo sapiens, UniProt P41162-2 1-143).
T12 sequence: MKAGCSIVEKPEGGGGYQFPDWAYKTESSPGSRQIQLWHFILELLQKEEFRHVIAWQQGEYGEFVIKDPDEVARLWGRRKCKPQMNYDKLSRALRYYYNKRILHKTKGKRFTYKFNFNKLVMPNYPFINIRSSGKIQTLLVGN
As to conditions: protein: recombinant; tags: N-terminal GST; dsDNA, one strand shown. A digest of the protocol:
as §1

Test [18] deals with ETV6 (Homo sapiens, UniProt P41212 1-452). As to conditions: protein: recombinant; tags: N-terminal GST; dsDNA, one strand shown. The essentials: as §1
Sequence of ETV6 (P41212 whole entry): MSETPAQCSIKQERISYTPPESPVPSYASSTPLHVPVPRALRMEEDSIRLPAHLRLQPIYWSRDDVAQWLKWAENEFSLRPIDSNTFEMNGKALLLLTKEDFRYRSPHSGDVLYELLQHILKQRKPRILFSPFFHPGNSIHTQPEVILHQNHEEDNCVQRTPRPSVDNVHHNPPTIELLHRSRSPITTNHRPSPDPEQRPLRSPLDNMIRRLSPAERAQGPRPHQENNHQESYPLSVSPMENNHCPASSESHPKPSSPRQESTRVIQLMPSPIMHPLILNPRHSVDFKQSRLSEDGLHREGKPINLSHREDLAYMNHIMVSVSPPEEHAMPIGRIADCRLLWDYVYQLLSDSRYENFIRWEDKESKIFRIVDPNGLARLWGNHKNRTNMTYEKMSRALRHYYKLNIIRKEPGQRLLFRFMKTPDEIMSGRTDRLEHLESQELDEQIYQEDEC

Sequence of CRX (O43186 whole entry): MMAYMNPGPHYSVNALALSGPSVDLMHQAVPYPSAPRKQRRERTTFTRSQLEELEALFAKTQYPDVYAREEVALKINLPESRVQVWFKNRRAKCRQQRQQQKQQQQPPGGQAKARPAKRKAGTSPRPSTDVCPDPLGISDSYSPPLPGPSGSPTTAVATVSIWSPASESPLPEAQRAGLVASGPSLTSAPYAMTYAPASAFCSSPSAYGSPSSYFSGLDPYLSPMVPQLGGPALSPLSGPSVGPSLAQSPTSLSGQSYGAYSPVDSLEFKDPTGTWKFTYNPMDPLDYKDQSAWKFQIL
Sequence of HSF1 (Q00613 whole entry): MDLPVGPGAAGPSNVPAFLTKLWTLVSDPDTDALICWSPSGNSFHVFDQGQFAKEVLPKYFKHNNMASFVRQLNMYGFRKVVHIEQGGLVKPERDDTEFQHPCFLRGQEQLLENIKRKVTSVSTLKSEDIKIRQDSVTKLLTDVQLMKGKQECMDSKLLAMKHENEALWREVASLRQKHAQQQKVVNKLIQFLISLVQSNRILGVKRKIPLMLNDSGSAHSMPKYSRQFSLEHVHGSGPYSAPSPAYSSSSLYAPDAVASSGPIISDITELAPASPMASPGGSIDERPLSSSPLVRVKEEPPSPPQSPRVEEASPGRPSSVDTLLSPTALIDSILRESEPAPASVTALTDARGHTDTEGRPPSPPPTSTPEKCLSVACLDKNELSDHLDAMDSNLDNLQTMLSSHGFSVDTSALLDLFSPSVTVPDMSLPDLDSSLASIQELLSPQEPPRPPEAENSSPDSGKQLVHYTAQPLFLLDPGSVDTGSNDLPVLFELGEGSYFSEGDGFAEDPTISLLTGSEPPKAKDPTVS
Sequence of ELF4 (Q99607 whole entry): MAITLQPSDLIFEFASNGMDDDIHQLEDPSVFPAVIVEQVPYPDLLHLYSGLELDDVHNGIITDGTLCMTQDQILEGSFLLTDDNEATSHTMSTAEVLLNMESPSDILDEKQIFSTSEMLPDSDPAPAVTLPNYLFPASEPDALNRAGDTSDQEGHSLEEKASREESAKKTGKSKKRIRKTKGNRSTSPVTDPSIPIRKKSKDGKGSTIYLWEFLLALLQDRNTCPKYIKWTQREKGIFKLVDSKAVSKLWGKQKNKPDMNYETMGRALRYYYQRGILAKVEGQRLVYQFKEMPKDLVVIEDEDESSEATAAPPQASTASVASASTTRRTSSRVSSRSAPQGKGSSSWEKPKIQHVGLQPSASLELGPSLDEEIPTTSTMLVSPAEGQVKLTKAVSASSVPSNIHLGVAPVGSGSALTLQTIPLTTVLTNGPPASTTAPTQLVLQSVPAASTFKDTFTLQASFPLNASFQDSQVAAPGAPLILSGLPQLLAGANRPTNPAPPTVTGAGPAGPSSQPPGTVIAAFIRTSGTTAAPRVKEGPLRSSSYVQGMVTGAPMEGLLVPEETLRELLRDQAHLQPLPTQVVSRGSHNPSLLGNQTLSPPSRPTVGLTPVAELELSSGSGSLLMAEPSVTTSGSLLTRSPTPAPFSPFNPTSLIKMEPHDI

With AACATA, the binding signal in test [1] was 1.2 fold enrichment (6-mer frequency, TF over GST control); in test [2] it was 1.31 fold enrichment (6-mer frequency, TF over GST control); in [3], 1.36 fold enrichment (6-mer frequency, TF over GST control); in [4], 1.37 fold enrichment (6-mer frequency, TF over GST control); in test [5], 1.3 fold enrichment (6-mer frequency, TF over GST control); in test [6], 1.16 fold enrichment (6-mer frequency, TF over GST control). In addition, the binding signal in test [7] was 1.38 fold enrichment (6-mer frequency, TF over GST control); in [8] it was 1.36 fold enrichment (6-mer frequency, TF over GST control); in test [9], 1.3 fold enrichment (6-mer frequency, TF over GST control); in test [10] it was 1.21 fold enrichment (6-mer frequency, TF over GST control); in test [11], 1.32 fold enrichment (6-mer frequency, TF over GST control); in [12] it was 1.24 fold enrichment (6-mer frequency, TF over GST control). Further, the binding signal in test [13] is 1.23 fold enrichment (6-mer frequency, TF over GST control); in test [14] it was 1.19 fold enrichment (6-mer frequency, TF over GST control); in test [15], 1.31 fold enrichment (6-mer frequency, TF over GST control); in test [16] it was 1.3 fold enrichment (6-mer frequency, TF over GST control); in test [17], 1.27 fold enrichment (6-mer frequency, TF over GST control); in [18], 1.27 fold enrichment (6-mer frequency, TF over GST control).
